The values below come from PubChem BioAssay (NCI).

Compounds without any hit were thinned out: in the full panel of roughly 83,000, 20% have a hit.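 Negative percent growth values reflect cell death: -40 means 40% of the cells present at the start died, and -100 means all died.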 A number with no mark means an inactive call. Active and inactive are the calls of the source. The calls were made as follows: active = growth percent below 10; inactive = the rest.

Among the test systems are DU-145 prostate; K-562 leukemia; MALME-3M melanoma; MDA-MB-231 breast; RXF 393 renal; SF-268 CNS; SF-295 CNS; SF-539 CNS; UACC-257 melanoma; M14 melanoma; HCT-15 colon; HT29 colon; SNB-75 CNS; SNB-19 CNS; U251 CNS; PC-3 prostate; SK-MEL-5 melanoma; UACC-62 melanoma; LOX IMVI melanoma; SK-MEL-28 melanoma.
Common to all, as to assay: NCI-60 one-dose screen, 48 h (100 = growth as untreated, 0 = no growth, -100 = all killed)
Common to all, as to details: 10 µM unless noted

In the case of `COc1ccc(/C(C)=C(\c2ccc(Cl)cc2)c2ccc(OCCN3CCCCC3)cc2)cc1`, the growth is 78.8% with DU-145 prostate; 3.68% (active) in the test on K-562 leukemia; 35.1% in the test on MALME-3M melanoma; 45.7% in the test with MDA-MB-231 breast; 33.5% in the test with RXF 393 renal; 59.2% in the test on SF-268 CNS. The growth in the test with SF-295 CNS was 7.09% (active); in the test with SF-539 CNS, 43.9%; with UACC-257 melanoma it was 1.77% (active); in the test on M14 melanoma it was 4.01% (active); with HCT-15 colon, 9.98% (active); in the test with HT29 colon, -2.6% (active). Also, the growth is 89.1% in the test on SNB-75 CNS; 62.8% with SNB-19 CNS; 36.4% in the test with U251 CNS; 41% with PC-3 prostate; -39% (active) with SK-MEL-5 melanoma; 33.4% in the test on UACC-62 melanoma. Further, the figures for the growth with LOX IMVI melanoma and in the test with SK-MEL-28 melanoma were 3.11% (active) and 20.1%, respectively.
On to `CCN1CCN(c2cc(C)nc(N(CCNc3ccnc4cc(Cl)ccc34)Cc3ccc4c(c3)OCO4)n2)CC1`, for which the growth in the test with DU-145 prostate was 26.5%; with K-562 leukemia, -48.4% (active); with MALME-3M melanoma, -65.8% (active); in the test on MDA-MB-231 breast, -42.4% (active); with RXF 393 renal it was -82.5% (active); in the test on SF-268 CNS it was 7.14% (active). For the same compound, the growth with SF-295 CNS is -63.5% (active); with SF-539 CNS it was -71.2% (active); with UACC-257 melanoma, -59.9% (active); in the test on M14 melanoma, -66.5% (active); in the test on HCT-15 colon it was -28.8% (active); in the test with HT29 colon it was -37.9% (active). Also, the growth with SNB-75 CNS is -75.3% (active); with SNB-19 CNS, 29.7%; with U251 CNS, -50.4% (active); in the test on PC-3 prostate, 20%; in the test with SK-MEL-5 melanoma it was -95.8% (active); in the test on UACC-62 melanoma, -32.2% (active). The growth with LOX IMVI melanoma was -80.3% (active); in the test on SK-MEL-28 melanoma, -65.6% (active).
In the case of `CN1CCN(CCCOc2cccc3nc(Nc4ccc(F)c(F)c4)ccc23)CC1`, the growth was 7.31% (active) in the test with DU-145 prostate; -41.5% (active) with K-562 leukemia; -64.8% (active) with MALME-3M melanoma; -69.9% (active) with MDA-MB-231 breast; 16.4% in the test on RXF 393 renal; 26% in the test with SF-268 CNS. In addition, the growth with SF-295 CNS was -65% (active); in the test with SF-539 CNS, -53.5% (active); with UACC-257 melanoma it was -76.7% (active); in the test with M14 melanoma, -78.5% (active); in the test on HCT-15 colon it was -79.9% (active); with HT29 colon, -69.5% (active). Besides, the growth in the test on SNB-75 CNS is -5.9% (active); in the test with SNB-19 CNS, -17.4% (active); in the test on U251 CNS it was -70.3% (active); with PC-3 prostate, -43.6% (active); in the test on SK-MEL-5 melanoma, -100% (active); in the test with UACC-62 melanoma it was -75.4% (active). Besides, the growth with LOX IMVI melanoma is -87.7% (active); in the test on SK-MEL-28 melanoma it was -82.3% (active).
For the compound `C=C1C(=O)O[C@H]2[C@H]1CC/C(COC(=O)NCc1ccc(Cn3c(=O)sn(-c4ccc(C#N)cc4)c3=O)cc1)=C\CC[C@@]1(C)O[C@@H]21`, the growth in the test with DU-145 prostate is 8.56% (active); with K-562 leukemia it was 20.4%; in the test with MALME-3M melanoma it was 56.9%; in the test with MDA-MB-231 breast, 48.6%; in the test on RXF 393 renal it was 52.7%; with SF-268 CNS, 75.1%. The growth is 102% with SF-295 CNS; 61.2% in the test with SF-539 CNS; 69.4% with UACC-257 melanoma; 68.8% with M14 melanoma; 87.8% in the test with HCT-15 colon; 48.2% in the test with HT29 colon. In addition, the growth is 80.3% with SNB-75 CNS; 88.5% in the test on SNB-19 CNS; 81.2% in the test on U251 CNS; 71.6% in the test on PC-3 prostate; 89.5% in the test on SK-MEL-5 melanoma; 69.3% in the test on UACC-62 melanoma. The growth in the test with LOX IMVI melanoma was 65.9%; in the test with SK-MEL-28 melanoma, 87.2%.
Regarding `CN1CCN(c2ccc(NC(=O)c3cncnc3Nc3ccc(OCc4cccc(F)c4)c(Cl)c3)cc2)CC1`, the growth with DU-145 prostate was 80.3%; with K-562 leukemia, 1.91% (active); in the test with MALME-3M melanoma, 78.4%; with MDA-MB-231 breast, -13.3% (active); in the test with RXF 393 renal, 55.5%; with SF-268 CNS it was 78.7%. The growth was 99.8% in the test on SF-295 CNS; 43.3% in the test on SF-539 CNS; 90.5% in the test with UACC-257 melanoma; -15.5% (active) in the test on M14 melanoma; -39.6% (active) with HCT-15 colon; -55.3% (active) in the test on HT29 colon. Also, the growth in the test on SNB-75 CNS was 68.3%; in the test on SNB-19 CNS, 84.1%; in the test on U251 CNS, 47%; with PC-3 prostate it was 68.1%; with SK-MEL-5 melanoma, 87.8%; with UACC-62 melanoma, 48%. The growth in the test on LOX IMVI melanoma was 29.7%; in the test with SK-MEL-28 melanoma, 81.1%.
With `COc1ccc(-c2ccc(-c3ccc(C(=N)N)nc3)s2)cc1Cl`, the growth with DU-145 prostate is -92.5% (active); with K-562 leukemia it was -29.8% (active); with MALME-3M melanoma, 74.1%; in the test on MDA-MB-231 breast, -75.1% (active); in the test with RXF 393 renal, 56.8%; with SF-268 CNS it was -62.8% (active). In addition, the growth in the test with SF-295 CNS is -78.4% (active); with SF-539 CNS, -90.6% (active); with UACC-257 melanoma, 93.5%; with M14 melanoma, -40.6% (active); in the test on HCT-15 colon, -77.4% (active); in the test with HT29 colon it was 2.52% (active). The growth with SNB-75 CNS was 80.5%; with SNB-19 CNS, -35.8% (active); in the test on U251 CNS it was -71.7% (active); in the test on PC-3 prostate, -28.3% (active); in the test on SK-MEL-5 melanoma it was 76%; in the test on UACC-62 melanoma, 96.3%. Besides, the growth in the test with LOX IMVI melanoma was -76.4% (active); in the test on SK-MEL-28 melanoma, 97.2%.
For the compound `CCNC(=O)Oc1ccc(/C(=C(/CC)Cc2ccccc2)c2ccc(OCCN3CCCC3)cc2)cc1`, the growth was 104% in the test with DU-145 prostate; 64.7% in the test with K-562 leukemia; 107% in the test with MALME-3M melanoma; 80.1% with MDA-MB-231 breast; 94.6% in the test with RXF 393 renal; 92.9% in the test on SF-268 CNS. The growth with SF-295 CNS is 102%; in the test on SF-539 CNS it was 97.2%; in the test with UACC-257 melanoma it was 90.1%; in the test on M14 melanoma it was 93.1%; with HCT-15 colon, 73.1%; in the test with HT29 colon, 98.6%. Besides, the growth is 85.5% in the test on SNB-75 CNS; 93.4% with SNB-19 CNS; 91.7% in the test with U251 CNS; 75% with PC-3 prostate; 91.7% in the test with SK-MEL-5 melanoma; 98.3% in the test on UACC-62 melanoma. In addition, the growth with LOX IMVI melanoma is 91.4%; in the test with SK-MEL-28 melanoma, 99%.
In the case of `C=CCn1c(SCC(=O)Nc2ccc(/C(C)=N/O)cc2)nnc1-c1cc(-c2ccc(S(N)(=O)=O)cc2)nc2ccccc12`, the growth in the test with DU-145 prostate was 105%; in the test on K-562 leukemia it was 38.8%; with MALME-3M melanoma it was 88.9%; in the test with MDA-MB-231 breast, 74.1%; in the test with RXF 393 renal, 93.5%; in the test with SF-268 CNS, 67.1%. Moreover, the growth in the test on SF-295 CNS is 98.4%; in the test on SF-539 CNS, 64.2%; in the test on UACC-257 melanoma, 92.7%; in the test on M14 melanoma, 93.5%; in the test on HCT-15 colon, 96.5%; in the test with HT29 colon it was 105%. Also, the growth in the test with SNB-75 CNS was 54.2%; in the test on SNB-19 CNS it was 70.3%; in the test on U251 CNS, 67.2%; in the test with PC-3 prostate, 80.2%; in the test with SK-MEL-5 melanoma, 65.6%; with UACC-62 melanoma, 69.7%. Besides, the growth in the test with LOX IMVI melanoma was 27%; in the test on SK-MEL-28 melanoma, 93.3%.
